# Experimental data from the supplement of paper PMC6555819.
# Tests used:
# Assay in all cases: PBM binding z-score (relative to random genomic background probes); higher = stronger binding; sequences stand for … in GC…GCGATTGACAGCGTAGAATGAAGG
# [1] = system: PPARg:RXRa DBDmut IVT, anti-RXR (DBD mutation: RXRa K156A/R161A, NR concentration 270 nM, RXRa partner concentration 90 nM)
# How it was run: (§1)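 Binding z-scores were set against random background probes. The data came from custom Agilent 4×180K protein-binding microarrays carrying double-stranded probes with 34-nt variable regions, incubated 1 h with ligand-free nuclear receptor dimers. Partner-specific antibodies detected binding, and scanned fluorescence was regression-normalized.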
# [2] = system: PPARg:RXRa IVT, anti-PPARg (NR concentration 270 nM, RXRa partner concentration 90 nM)
# How it was run: as §1
# [3] = system: PPARg homodimer (NR concentration 180 nM)
# How it was run: as §1
# [4] = system: PXR:RXRa (NR concentration 270 nM, RXRa partner concentration 90 nM)
# How it was run: as §1
# [5] = system: PXR homodimer (NR concentration 270 nM)
# How it was run: as §1
# [6] = system: RARa:RXR (NR concentration 270 nM, RXRa partner concentration 90 nM)
# How it was run: as §1
# [7] = system: RARa homodimer (NR concentration 270 nM)
# How it was run: as §1
# [8] = system: RARb:RXRa (NR concentration 270 nM, RXRa partner concentration 90 nM)
# How it was run: as §1
# [9] = system: RARb homodimer (NR concentration 270 nM)
# How it was run: as §1
# [10] = system: RARg:RXRa (NR concentration 270 nM, RXRa partner concentration 90 nM)
# How it was run: as §1
# [11] = system: RARg homodimer (NR concentration 270 nM)
# How it was run: as §1
# [12] = system: RXRa DBDmut IVT, anti-RXR (DBD mutation: RXRa K156A/R161A, NR concentration 90 nM)
# How it was run: as §1
# [13] = system: RXRa homodimer (NR concentration 180 nM)
# How it was run: as §1
# [14] = system: THRa:RXRa (NR concentration 90 nM, RXRa partner concentration 90 nM)
# How it was run: as §1
# [15] = system: THRa homodimer (NR concentration 90 nM)
# How it was run: as §1
# [16] = system: VDR homodimer (NR concentration 270 nM)
# How it was run: as §1
Sequence,PBM binding z-score [1],PBM binding z-score [2],PBM binding z-score [3],PBM binding z-score [4],PBM binding z-score [5],PBM binding z-score [6],PBM binding z-score [7],PBM binding z-score [8],PBM binding z-score [9],PBM binding z-score [10],PBM binding z-score [11],PBM binding z-score [12],PBM binding z-score [13],PBM binding z-score [14],PBM binding z-score [15],PBM binding z-score [16]
TCGAGTAGGTTACGGGGGCATTCCGGGATGAAGA,4.92,5.8,1.57,3.08,1.1,3.14,0.0892,2.51,2.02,3.36,2.56,1.49,2.87,3.7,0.954,2.67
CCGAGTAGGTTACGAGGGGGCATCCAGTGCGAAT,4.1,4.45,1.63,4.3,2.67,2.86,0.122,2.1,2.11,2.95,2.31,0.736,2.02,3.7,0.756,2.87
CCGACTAGGTTACGAGGGGGCATTCAGTGCGAAT,4.63,4.93,1.66,4.6,5.23,2.64,0.38,2.02,2.21,2.97,2.26,1.5,1.62,3.52,0.757,3.12
CTATGTAGGTTAAGGGGGTCATTCATTTTGAAAG,7.22,7.67,2.86,5.45,5.06,5.94,1.58,3.38,3.81,4.91,3.98,2.28,5.74,3.64,1.93,5.01
CCGAGTAGGTTACGAAGGGGCATTCAGTGCGAAT,4.07,3.33,0.383,2.86,1.4,1.04,0.184,1.56,1.42,1.22,1.2,0.309,0.781,2.26,-0.808,1.23
TCGAGTAGGATACGGGGGCATTCAGGGATGAAGA,1.6,3.19,0.663,2.12,0.916,2.17,0.237,1.25,1.19,1.52,0.916,1.24,1.29,3.47,0.629,2.79
CTATGTAGGTTAAGGGGGTCATTAAGTTTGAAAG,7.49,7.73,3.7,5.89,12.5,5.37,1.68,3.58,3.65,4.97,3.44,2.43,5.43,3.79,2.03,6.07
CCGAGTAGGTTACGAGTGGGCATTCAGTGCGAAT,4.82,3.49,0.313,0.0829,-0.15,0.124,-0.322,0.921,0.401,0.298,0.292,-0.0539,0.364,0.606,-0.579,0.108
CTATGTACGTTAAGGGGGTCATTCAGTTTGAAAG,3.42,5.2,3.11,5.68,9.08,5.5,1.37,3.45,3.65,4.57,3.69,2.99,5.04,3.86,2.71,5.96
CTATGTAGGTTAAGGGGGTCGTTCAGTTTGAAAG,7.46,7.3,2.23,3.86,6.99,3.39,1.49,2.37,2.42,2.9,2.06,1.7,2.93,2.7,1.62,4.04
TCGAGTAGTTTACGGGGGCATTCAGGGATGAAGA,2.03,3.22,0.685,2.74,1.47,2.36,-0.25,2,1.53,2.16,1.57,2.09,1.48,3.55,1.05,3.23
CTATGTAGATTAAGGGGGTCATTCAGTTTGAAAG,3.6,4.97,4.49,5.56,10.4,5.56,3.01,3.42,3.68,4.14,2.94,2.82,5.19,3.74,2.37,5.58
CCGAGTCGGTTACGAGGGGGCATTCAGTGCGAAT,0.193,0.806,0.506,2.86,5.49,1.77,0.0912,1.12,1.4,1.66,1.41,0.587,0.76,2.35,0.015,3.2
CTATGTAGGTTAAGGGGGTCATCCAGTTTGAAAG,7.02,7.73,3.6,5.82,9.26,5.73,1.05,3.65,4.02,5.27,4.17,2.11,5.94,3.97,1.94,4.9
CTATGTAGGTTAAGGGGGTAATTCAGTTTGAAAG,7.52,7.27,2.67,2.99,1.83,2.31,1.28,2.32,1.84,2.06,1.59,1.27,1.95,2.44,1.35,1.41
